# According to PubChem BioAssay AID1159580 (chemical genetic matrix, 2015):
# “And” between values parts separate entries of the source, which are not always exact repeats. Identical values can stand only once. Hit rate of the full screen: of about 5,500 compounds, about 2,000 (36%) were called active. Not shown: some 18% with an inconclusive outcome. The list shows a part of the results. Unmarked numbers belong to inactive results. Cut-off read from the data, not from the text of the source: active = normalized growth mostly below about 0.91 (no sharp cut-off); inconclusive = no clear call, values can overlap the other calls; inactive = mostly above about 0.92.
# Assay: chemical genetic growth profiling, strain panel (AID 1159580);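 note: tested at 20 µM; growth read once vehicle control cultures reached saturation at 30 °C; 1 = growth at the plate median or of vehicle wells; lower values mean less growth of the strain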
# Details: growth OD
smiles,measurement,setting,value
O=C(/C=C/c1ccc(O)cc1)c1ccc(O)cc1O,normalized growth,"S. cerevisiae deletion strains, locus YJR075W, strain HOC1, active compounds read low",0.985 and 0.976
same,normalized growth,"S. cerevisiae deletion strains, locus YKL009W, strain mrt4, active compounds read low",0.947
same,normalized growth,"S. cerevisiae deletion strains, locus YKL068W, active compounds read low",0.95
same,normalized growth,"S. cerevisiae deletion strains, locus YKL085W, strain MDH1 (second series), active compounds read low",0.965
same,normalized growth,"S. cerevisiae deletion strains, locus YKL085W, strain MDH1, active compounds read low",0.965
same,normalized growth,"S. cerevisiae deletion strains, locus YKL160W, strain elf1, active compounds read low",0.988
same,normalized growth,"S. cerevisiae deletion strains, locus YKL190W, strain CNB1, active compounds read low",0.993
same,normalized growth,"S. cerevisiae deletion strains, locus YKR001C, strain vps1, active compounds read low",0.887 (active)
same,normalized growth,"S. cerevisiae deletion strains, locus YKR026C, strain gcn3, active compounds read low",1.01
same,normalized growth,"S. cerevisiae deletion strains, locus YKR091W, strain srl3, active compounds read low",1.01
same,normalized growth,"S. cerevisiae deletion strains, locus YLL001W, strain dnm1, active compounds read low",1.01
same,normalized growth,"S. cerevisiae deletion strains, locus YLL026W, active compounds read low",1
same,normalized growth,"S. cerevisiae deletion strains, locus YLL041C, strain sdh2, active compounds read low",1.01
same,normalized growth,"S. cerevisiae deletion strains, locus YLR027C, strain aat2, active compounds read low",0.978
same,normalized growth,"S. cerevisiae deletion strains, locus YLR039C, strain RIC1, active compounds read low",0.942
same,normalized growth,"S. cerevisiae deletion strains, locus YLR058C, strain SHM2, active compounds read low",1.01
same,normalized growth,"S. cerevisiae deletion strains, locus YLR102C, strain apc9, active compounds read low",0.953
same,normalized growth,"S. cerevisiae deletion strains, locus YLR113W, strain HOG1, active compounds read low",0.927
same,normalized growth,"S. cerevisiae deletion strains, locus YLR221C, strain rsa3, active compounds read low",0.987
same,normalized growth,"S. cerevisiae deletion strains, locus YLR258W, strain gsy2, active compounds read low",1.01
same,normalized growth,"S. cerevisiae deletion strains, locus YLR262C, strain YPT6 (second series), active compounds read low",1.02
same,normalized growth,"S. cerevisiae deletion strains, locus YLR262C, strain YPT6, active compounds read low",1.02
same,normalized growth,"S. cerevisiae deletion strains, locus YLR268W, strain sec22, active compounds read low",0.957
same,normalized growth,"S. cerevisiae deletion strains, locus YLR320W, strain mms22, active compounds read low",1.01
same,normalized growth,"S. cerevisiae deletion strains, locus YLR330W, strain CHS5, active compounds read low",0.985
same,normalized growth,"S. cerevisiae deletion strains, locus YLR342W, strain FKS1 (second series), active compounds read low",0.981
same,normalized growth,"S. cerevisiae deletion strains, locus YLR342W, strain FKS1, active compounds read low",1
same,normalized growth,"S. cerevisiae deletion strains, locus YLR357W, strain rsc2, active compounds read low",0.997
same,normalized growth,"S. cerevisiae deletion strains, locus YLR370C, strain arc18, active compounds read low",1.02
same,normalized growth,"S. cerevisiae deletion strains, locus YLR371W, strain rom2, active compounds read low",0.9 (active)
same,normalized growth,"S. cerevisiae deletion strains, locus YLR384C, strain iki3, active compounds read low",1.01
same,normalized growth,"S. cerevisiae deletion strains, locus YLR418C, strain cdc73, active compounds read low",0.86
same,normalized growth,"S. cerevisiae deletion strains, locus YML016C, strain PPZ1, active compounds read low",0.986
same,normalized growth,"S. cerevisiae deletion strains, locus YML032C, strain rad52, active compounds read low",0.984
same,normalized growth,"S. cerevisiae deletion strains, locus YML120C, strain ndi1, active compounds read low",0.995
same,normalized growth,"S. cerevisiae deletion strains, locus YML124C, strain tub3, active compounds read low",0.964
same,normalized growth,"S. cerevisiae deletion strains, locus YMR058W, strain fet3, active compounds read low",1.02
same,normalized growth,"S. cerevisiae deletion strains, locus YMR078C, strain ctf18, active compounds read low",0.954
same,normalized growth,"S. cerevisiae deletion strains, locus YMR125W, strain sto1, active compounds read low",0.992
same,normalized growth,"S. cerevisiae deletion strains, locus YMR129W, active compounds read low",1.03
same,normalized growth,"S. cerevisiae deletion strains, locus YMR205C, strain PFK2, active compounds read low",0.967
same,normalized growth,"S. cerevisiae deletion strains, locus YMR223W, strain ubp8, active compounds read low",0.967
same,normalized growth,"S. cerevisiae deletion strains, locus YMR231W, strain pep5, active compounds read low",1.01
same,normalized growth,"S. cerevisiae deletion strains, locus YMR263W, strain SAP30, active compounds read low",0.989
same,normalized growth,"S. cerevisiae deletion strains, locus YMR307W, strain GAS1, active compounds read low",1.08
same,normalized growth,"S. cerevisiae deletion strains, locus YNL067W, strain RPL9B, active compounds read low",1.01
same,normalized growth,"S. cerevisiae deletion strains, locus YNL071W, strain lat1, active compounds read low",0.996
same,normalized growth,"S. cerevisiae deletion strains, locus YNL128W, strain TEP1, active compounds read low",0.964
same,normalized growth,"S. cerevisiae deletion strains, locus YNL153C, strain GIM3, active compounds read low",1.03
same,normalized growth,"S. cerevisiae deletion strains, locus YNL175C, strain NOP13, active compounds read low",0.979
same,normalized growth,"S. cerevisiae deletion strains, locus YNL183C, strain NPR1, active compounds read low",0.944
same,normalized growth,"S. cerevisiae deletion strains, locus YNL197C, strain WHI3, active compounds read low",0.992
same,normalized growth,"S. cerevisiae deletion strains, locus YNL209W, strain ssb2, active compounds read low",1
same,normalized growth,"S. cerevisiae deletion strains, locus YNL224C, strain SQS1, active compounds read low",0.976
same,normalized growth,"S. cerevisiae deletion strains, locus YNL233W, strain BNI4, active compounds read low",0.975
same,normalized growth,"S. cerevisiae deletion strains, locus YNL248C, strain rpa49, active compounds read low",1.04
same,normalized growth,"S. cerevisiae deletion strains, locus YNL250W, strain rad50, active compounds read low",0.961
same,normalized growth,"S. cerevisiae deletion strains, locus YNL271C, strain bni1, active compounds read low",0.965
same,normalized growth,"S. cerevisiae deletion strains, locus YNL298W, strain CLA4, active compounds read low",0.99
same,normalized growth,"S. cerevisiae deletion strains, locus YNL307C, strain MCK1, active compounds read low",0.968
same,normalized growth,"S. cerevisiae deletion strains, locus YNL322C, strain KRE1 (second series), active compounds read low",1
same,normalized growth,"S. cerevisiae deletion strains, locus YNR049C, strain mso1, active compounds read low",1.01
same,normalized growth,"S. cerevisiae deletion strains, locus YNR052C, strain pop2, active compounds read low",1.01
same,normalized growth,"S. cerevisiae deletion strains, locus YOL012C, strain htz1",1.77
same,normalized growth,"S. cerevisiae deletion strains, locus YOL147C, strain pex11, active compounds read low",0.969
same,normalized growth,"S. cerevisiae deletion strains, locus YOR001W, strain rrp6, active compounds read low",1.02
same,normalized growth,"S. cerevisiae deletion strains, locus YOR061W, strain CKA2, active compounds read low",0.988
same,normalized growth,"S. cerevisiae deletion strains, locus YOR069W, strain VPS5, active compounds read low",0.976
same,normalized growth,"S. cerevisiae deletion strains, locus YOR070C, strain gyp1, active compounds read low",1
same,normalized growth,"S. cerevisiae deletion strains, locus YOR080W, strain dia2, active compounds read low",1.01
same,normalized growth,"S. cerevisiae deletion strains, locus YOR083W, strain WHI5 (second series), active compounds read low",0.982
same,normalized growth,"S. cerevisiae deletion strains, locus YOR083W, strain WHI5, active compounds read low",0.974
same,normalized growth,"S. cerevisiae deletion strains, locus YOR106W, strain vam3, active compounds read low",0.988
same,normalized growth,"S. cerevisiae deletion strains, locus YOR136W, strain idh2, active compounds read low",0.974
same,normalized growth,"S. cerevisiae deletion strains, locus YOR144C, strain elg1, active compounds read low",0.99
same,normalized growth,"S. cerevisiae deletion strains, locus YOR184W, strain ser1, active compounds read low",0.93
same,normalized growth,"S. cerevisiae deletion strains, locus YOR231W, strain MKK1, active compounds read low",0.874
same,normalized growth,"S. cerevisiae deletion strains, locus YOR265W, strain rbl2, active compounds read low",1.02
same,normalized growth,"S. cerevisiae deletion strains, locus YOR270C, strain vph1, active compounds read low",1.04
same,normalized growth,"S. cerevisiae deletion strains, locus YOR290C, strain snf2, active compounds read low",0.976
same,normalized growth,"S. cerevisiae deletion strains, locus YOR316C, strain cot1, active compounds read low",0.962
same,normalized growth,"S. cerevisiae deletion strains, locus YPL051W, strain arl3, active compounds read low",0.975
same,normalized growth,"S. cerevisiae deletion strains, locus YPL055C, strain LGE1, active compounds read low",0.977
same,normalized growth,"S. cerevisiae deletion strains, locus YPL078C, strain atp4, active compounds read low",0.99
same,normalized growth,"S. cerevisiae deletion strains, locus YPL106C, strain sse1, active compounds read low",0.982
same,normalized growth,"S. cerevisiae deletion strains, locus YPL240C, strain hsp82, active compounds read low",1.01
same,normalized growth,"S. cerevisiae deletion strains, locus YPL256C, strain CLN2, active compounds read low",0.877
same,normalized growth,"S. cerevisiae deletion strains, locus YPR119W, strain clb2, active compounds read low",0.949
same,normalized growth,"S. cerevisiae deletion strains, locus YPR141C, strain kar3, active compounds read low",0.972
same,normalized growth,"S. cerevisiae deletion strains, locus YPR163C, strain tif3, active compounds read low",0.976
same,normalized growth,"S. cerevisiae deletion strains, locus YPR167C, strain met16, active compounds read low",0.966
same,normalized growth,"S. cerevisiae deletion strains, strain wtn01, active compounds read low",0.94
same,normalized growth,"S. cerevisiae strains, strain wild type, active compounds read low",0.991
